Compound activity as filed in PubChem BioAssay.
cardiac RTF act: increases calcium sensitivity of human cardiac regulated thin filaments | P19429+P45379 | IANBD-labeled TnC RTF fluorescence at EC20 calcium; 0% EC20 calcium, 100% full calcium | activation, % at 7.2 µM | 0.24% of 340,000 active;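 active means activation above the mean over all tested compounds plus 3 SD, cut at about 30% in these data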;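 further: rise in fluorescence read as greater calcium sensitivity of cardiac thin filaments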
TMEM16A act: activates or potentiates the mouse TMEM16A chloride channel | Q8BHY3 | B-score at 10 µM | 0.3% of 340,000 active | HEK293 TMEM16A/YFP-H148Q/I152L, iodide quench fluorescence; active compounds read low;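 active means fluorescence-ratio B-score plate-corrected deviation score at least 3 library SD below zero, with starting fluorescence score within 5 deviations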;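 further: channel opened by trigger with iodide after compound preincubation; score built on the fluorescence ratio of max minus min over baseline; more negative score means more quench and so TMEM16A activation or potentiation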
CRFR2-BP antag: CRF-BP/CRF-R2 complex antagonism. HEK293 CRF-R2/CRF-BP, CRF-induced calcium fluorescence. inhibition, % at 11.8 µM. 0.59% of 350,000 active;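 active means inhibition of the ligand-induced calcium signal above about 50% at the single tested concentration, limit read from the data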
RTF Ca sens inh: cardiac RTF calcium desensitization; 0.12% of 340,000 active; IANBD-labeled cardiac RTF, Ca2+ fluorescence; inhibition, % at 7.15 µM; P19429+P45379;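 active means inhibition above the mean inhibition of all tested compounds plus 3 SD, cut at about 17% in these data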;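 further: assay run at fixed EC70 calcium of 1.6 mM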
CRFR2-BP ag: CRF-BP/CRF-R2 complex agonism; AID 588473; 0.46% of 350,000 active; HEK293 CRF-R2/CRF-BP, calcium dye fluorescence (FLIPR); percent of saturating CRF peptide response; activation, % at 13.2 µM;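 active means activation of at least 50%, plus an integration ratio under a set limit after plate pattern correction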;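 further: plate controls were neutral control wells without compound for no effect and CRF at EC100 for full effect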
TMEM16A inh: blocks the mouse calcium-activated chloride channel TMEM16A; Q8BHY3; HEK293 TMEM16A/YFP iodide influx fluorescence, ionomycin; normalized B-score (activity score, 25-100; higher = stronger inhibition) at 10 µM; 1.2% of 310,000 active;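 active means ratio plate-corrected score three or more library SD toward inhibition, starting fluorescence score within five deviations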;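 further: score derived from kinetic fluorescence span divided by baseline fluorescence per well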
Numbers without * were called inactive; i = inactive; . = no result shown; + = active, no number. Only some compounds are listed: those with a hit (about 2.4% of all), similar ones and a draw of the others.

SMILES	cardiac RTF act	TMEM16A act	CRFR2-BP antag	RTF Ca sens inh	CRFR2-BP ag	TMEM16A inh
C=CCn1c(SCC(=O)NCc2ccc3c(c2)OCO3)nc2scc(-c3ccc(F)cc3)c2c1=O	-5.5	i	0.7	-0.4	0.1	i
O=C(CSc1n[nH]c(=O)n1Cc1ccco1)Nc1ccccc1	.	i	12.1	.	-0.9	i
CC1(c2ccc(OC(F)F)cc2)NC(=O)N(CC(=O)Nc2ccc3c(c2)OCO3)C1=O (configuration not stated)	2.1	-5.87*	-56.5	1.4	121.9*	i
O=C(CCC(=O)N1CCOc2ccc(Cl)cc21)NCc1ccccc1	2.2	i	-85.2	-4.4	243.4*	i
COc1ccc(F)cc1S(=O)(=O)NC1CCCC1	-4.0	i	0.9	3.1	6.4	i
N#CCC(=O)Nc1ccc(C(=O)OCC(=O)NNC(=O)c2cccs2)cc1	-0.1	i	54.9*	0.4	2.7	i
CCc1ccccc1N1CCN(S(=O)(=O)c2ccc(F)c(C)c2)CC1	-3.6	i	-8.1	-0.1	-1.1	i
COc1ccc(NC(=O)/C(Cl)=C(/Cl)S(=O)Cc2ccc(Cl)cc2)cn1 (configuration not stated)	-3.0	i	-52.8	-4.8	88.3*	.
COc1cc(C(=O)COC(=O)c2ccncc2)cc(OC)c1OC	1.8	i	4.2	-1.8	2.3	.
O=[N+]([O-])c1c(Nc2ccccn2)cc(Cl)c2nonc12	33.0*	i	25.9	2.9	-2.3	i
O=C(NCCN1CCN(C(=O)NC2CCCCC2)CC1)NC1CCCCC1	4.9	i	66.8*	-7.8	2.1	i
O=C(O)c1ccccc1/C=N/NC(=S)NCc1ccccc1	-0.1	-12.1*	10.6	-5.4	-1.1	i
Cc1cc(=O)oc2c(CN3CCN(CCO)CC3)c(O)ccc12	-1.1	i	19.1	-10.0	9.6	i
CC1CCCCC12NC(=O)N(CC(=O)N1CCN(S(=O)(=O)c3ccc(Cl)s3)CC1)C2=O (configuration not stated)	.	.	8.3	.	4.4	.
Cc1ccc2nc(/C(C#N)=C\c3ccc(N4CCOCC4)o3)[nH]c2c1	151.9*	i	14.4	-132.7	7.3	i
Cc1ccc(C(=O)NC(=S)NNC(=O)c2ccc([N+](=O)[O-])cc2)cc1	14.0	i	-23.5	-17.2	94.0*	i
CC(=O)c1cc(NC(=O)c2cccc(C(F)(F)F)c2)c(=O)oc1/C=C/N(C)C	8.7	i	-119.5	-12.0	75.7*	i
COc1cccc(N2CCN(C(=O)CC(C)(C)CC3=NS(=O)(=O)c4ccccc4N3)CC2)c1	0.6	i	0.2	1.1	-0.2	i
Cc1ccccc1N(CC(=O)N1CCN(Cc2ccccc2)CC1)S(C)(=O)=O	.	.	70.3*	.	5.2	.
FC(F)(F)c1ccccc1-c1nc(-c2ccncc2)no1	-6.4	.	57.4*	-4.0	-0.7	i
COc1cc(OC)c2ccc(=O)oc2c1C(CCN1CCOCC1)c1ccc2c(c1)OCO2 (configuration not stated)	1.2	i	76.1*	-5.0	-2.6	.
CCCCn1c(SCC(=O)c2cc(OC)ccc2OC)nc2cc(S(N)(=O)=O)ccc21	-3.6	i	-8.9	-11.1	-2.4	i
O=C(/C=C/c1ccccc1[N+](=O)[O-])N1CCOCC1	-3.5	i	63.3*	1.6	-0.2	i
CC(=O)N(Cc1ccco1)c1nc(C(=O)Nc2ccc(Cl)cc2)c(C)s1	1.3	i	65.3*	-2.5	2.7	i
CNC(=O)c1sc(N2N=C3/C(=C\c4ccccc4)CCCC3C2c2ccccc2)nc1C (configuration not stated)	-4.4	i	-37.5	0.8	43.1	.
SMILES	cardiac RTF act	TMEM16A act	CRFR2-BP antag	RTF Ca sens inh	CRFR2-BP ag	TMEM16A inh
CCC(C(=O)NC1CCCC1)n1c2ccccc2c2nc(=O)cc(C)n21 (configuration not stated)	2.1	i	4.1	8.2	-0.7	.
Cc1nc(Nc2ccccc2)sc1C(=O)c1ccccc1	.	i	-16.7	.	0.2	i
CC1C(=O)Nc2ccccc2N1C(=O)c1ccccc1 (configuration not stated)	-1.0	i	1.4	-3.1	-1.4	i
Cc1oncc1-c1csc(-c2ccccc2Cl)n1	-5.1	i	-23.2	1.6	-1.2	i
Cc1cc(C)c(C)c(S(=O)(=O)NCC(=O)NCC2CCCCC2)c1C	-2.9	i	-10.1	7.7	0.0	i
N#CCC(=O)Nc1ccc(C(=O)OCC(=O)NNC(=O)c2ccc(Cl)cc2)cc1	-2.4	i	2.8	6.3	1.8	i
Cc1ccc2c(CC(=O)Nc3ccc(N4CCN(C)CC4)cc3C)coc2c1	0.9	i	6.1	-7.5	-1.5	i
CC(=O)Nc1ccc(S(=O)(=O)N2CCCCC2c2cccnc2)cc1 (configuration not stated)	-1.2	i	4.6	-5.5	0.1	i
Cc1ccnc(NC(=O)c2ccc(COc3ccc(Cl)cc3)o2)c1	-4.5	-10*	-17.1	6.0	-0.4	i
CCOC(=O)C1CCCN(c2c(N3CCOCC3)c(=O)c2=O)C1 (configuration not stated)	0.0	i	0.7	0.2	1.0	i
COc1ccc(-c2cc(C)no2)cc1S(=O)(=O)N1CCN(C(=O)c2ccco2)CC1	-4.0	i	75.4*	-2.7	-1.8	i
CCCCCCc1cc2cc(-c3nnc(-c4ccccc4O)o3)c(=O)oc2cc1O	58.3*	i	-233.6	-139.9	231.9*	i
COc1ccc(OC)c(NC(=O)c2ccccc2NS(=O)(=O)c2cccc3cccnc23)c1	-5.3	i	73.6*	-1.1	0.3	i
CC(C)(C)c1ccc(/C=C2\Oc3cc(O)ccc3C2=O)cc1	9.4	i	-13.4	-20.9	16.5	i
CCC(C)(C)n1nnnc1CN(Cc1ccco1)Cc1cc2cc3c(cc2[nH]c1=O)OCO3	-1.8	i	-40.9	-10.3	0.5	i
COc1ccc2c(CCNC(N)=S)c[nH]c2c1	2.4	i	-0.1	4.7	1.3	i
Cc1c(Cl)cccc1N1C(=O)c2ccccc2C1=O	3.5	i	50.7*	-4.0	-1.0	i
NC(=O)COC(=O)c1ccccc1OCc1ccc(Cl)cc1	3.1	-25.4*	-13.2	-6.4	-7.1	i
CN(C(=O)CN1C(=O)c2ccccc2S1(=O)=O)C1CCCCC1	-2.8	i	-2.1	-1.1	0.3	.
Cc1cc(C)c(C2=NOC3C4CCC(C4)C23)c(C)c1 (configuration not stated)	3.2	i	-22.4	-8.6	-1.9	i
COc1ccc(Cl)cc1C(=O)NNC(=S)NC(=O)c1ccc(F)c(F)c1	2.1	.	62.2*	-8.2	142.0*	i
O=C1N(c2ccccc2)C2CS(=O)(=O)CC2N1c1ccc(Cl)c(Cl)c1 (configuration not stated)	2.4	i	-26.8	-7.0	0.3	i
COc1ccccc1N1CCN(C(=O)c2onc(C)c2Cl)CC1	-3.7	-7.67*	-5.0	0.9	0.1	i
